How the values were obtained:
Conditions in all cases: concentration: 1 μM, replicates: in singlicate; n = 1
CAMK1B = tested on: CAMK1B
CAMK1D = tested on: CAMK1D
CAMK1G = tested on: CAMK1G
CAMK1 = tested on: CAMK1
CAMK2A = tested on: CAMK2A
CAMK2B = tested on: CAMK2B
CAMK2D = tested on: CAMK2D
CAMK2G = tested on: CAMK2G
CAMK4 = tested on: CAMK4
CAMKK1 = tested on: CAMKK1
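Further: KINOMEscan kinase panel screen.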

Row | Structure (SMILES) | %Inh (CAMK1B) [%] | %Inh (CAMK1D) [%] | %Inh (CAMK1G) [%] | %Inh (CAMK1) [%] | %Inh (CAMK2A) [%] | %Inh (CAMK2B) [%] | %Inh (CAMK2D) [%] | %Inh (CAMK2G) [%] | %Inh (CAMK4) [%] | %Inh (CAMKK1) [%]
1 | O=c1cc(N2CCOCC2)nc2n(Cc3cccc(Cl)c3Cl)ccn12 [GSK2286295] | 8 | 18 | 0 | 14 | 0 | 0 | 5 | 9 | 0 | 14
2 | CC(=O)Nc1nc2cnc(Nc3cc(NC(=O)c4cccc(CCC#N)c4)ccc3C)nc2s1 | 0 | 30 | 0 | 25 | 20 | 0 | 0 | 0 | 15 | 0
3 | Nc1ncnc2[nH]c(-c3ccccc3)nc12 [AH5015] | 29 | 13 | 0 | 0 | 0 | 0 | 0 | 0 | 0 | 0
4 | Cc1ccc(-c2cc(-c3c[nH]nc3-c3ccccn3)ccn2)cc1 [GW684088] | 55 | 13 | 14 | 9 | 2 | 0 | 16 | 25 | 0 | 30
5 | NC(=O)c1nnc2ccccc2c1N | 0 | 13 | 7 | 14 | 0 | 0 | 7 | 0 | 0 | 10
6 | Nc1nc(-c2nccs2)c(-c2ccnc3ccccc23)s1 [GW693542] | 7 | 27 | 0 | 30 | 0 | 0 | 0 | 13 | 0 | 6
7 | CS(=O)(=O)c1ccc(-c2nc3n(c2-c2ccncc2)CCC3)cc1 [SKF-105942] | 7 | 0 | 14 | 8 | 0 | 0 | 6 | 6 | 0 | 0
8 | Cl.Oc1ccc(-c2nc(-c3ccccc3)[nH]c2-c2ccncc2)cc1 [SB-428218] | 24 | 0 | 2 | 2 | 0 | 0 | 9 | 29 | 0 | 18
9 | Cn1ccc2ncnc(Oc3cccc(C(=O)Nc4ccccc4)c3)c21 | 12 | 0 | 17 | 29 | 1 | 0 | 20 | 19 | 0 | 20
10 | Cc1nnc(-c2ccc3occ(-c4ccc(S(C)=O)cc4)c3c2)[nH]1 (stereo not drawn) | 1 | 15 | 23 | 9 | 4 | 12 | 10 | 12 | 0 | 14
11 | CCn1c(-c2cccnc2O)nc2cnccc21 [SB-736715] | 30 | 0 | 0 | 0 | 0 | 0 | 0 | 0 | 0 | 2
12 | Cc1c(O)cccc1Nc1ccnc2ccc(C(F)(F)F)cc12.Cl [GW466413] | 2 | 7 | 0 | 1 | 0 | 0 | 0 | 0 | 0 | 12
13 | COC(=O)c1c(-c2ccccc2)c2cc(OC)ccc2c(=O)n1Cc1ccccc1 | 0 | 20 | 20 | 19 | 15 | 0 | 13 | 18 | 0 | 16
14 | Cc1cccc(-c2nc(Nc3ccncc3)c3ccccc3n2)n1 [GW855857] | 0 | 3 | 0 | 0 | 6 | 0 | 7 | 0 | 47 | 24
15 | O=C(Nc1n[nH]c2cc(-c3cccc(F)c3F)ccc12)C1CC1 [SB-733894] | 0 | 12 | 100 | 26 | 19 | 13 | 1 | 7 | 0 | 8
16 | O=C(Nc1n[nH]c2nc(-c3nccs3)c(Br)cc12)C1CCCC1 [SB-742609] | 20 | 1 | 8 | 0 | 0 | 0 | 15 | 11 | 0 | 8
17 | COc1cccc(NC(=O)NC2CCN(c3ccnc(Nc4ccc(F)cc4)n3)C2)c1 (stereo not drawn) [GSK1379721] | 27 | 12 | 0 | 10 | 0 | 0 | 6 | 22 | 0 | 18
18 | Clc1cc(Cl)cc(Nc2ccnc(Nc3cc(Cl)cc(Cl)c3)n2)c1 [GSK175726] | 3 | 10 | 0 | 7 | 4 | 0 | 0 | 8 | 0 | 10

Row | Structure (SMILES) | %Inh (CAMK1B) [%] | %Inh (CAMK1D) [%] | %Inh (CAMK1G) [%] | %Inh (CAMK1) [%] | %Inh (CAMK2A) [%] | %Inh (CAMK2B) [%] | %Inh (CAMK2D) [%] | %Inh (CAMK2G) [%] | %Inh (CAMK4) [%] | %Inh (CAMKK1) [%]
19 | COc1cc2ncn(-c3cc(OCC4CCCO4)c(C(N)=O)s3)c2cc1OC (stereo not drawn) [GSK204607] | 0 | 13 | 0 | 6 | 0 | 0 | 0 | 0 | 0 | 0
20 | COc1ccccc1CNC(=O)c1cc(C(=O)c2ccccc2C)c[nH]1 [GSK364507] | 7 | 0 | 0 | 9 | 0 | 0 | 0 | 12 | 0 | 7
21 | Cn1cncc1-c1ccc2ncnc(Nc3ccc(OCc4ccccc4)cc3)c2c1 [GW320571] | 11 | 23 | 16 | 23 | 0 | 0 | 9 | 10 | 23 | 0
22 | COC(=O)c1c(-c2ccccc2)c2cc(C(=O)O)ccc2c(=O)n1Cc1ccccc1 | 0 | 1 | 6 | 1 | 0 | 0 | 5 | 0 | 18 | 0
23 | C[C@@H]1CCCCN1c1cc(-c2ccc3c(N)n[nH]c3c2)nc(N)n1 [GSK2258759] | 0 | 15 | 0 | 9 | 0 | 0 | 1 | 28 | 0 | 8
24 | O=C(Nc1n[nH]c2nc(-c3nccs3)c(Br)cc12)C1CC1 [SB-742251] | 19 | 0 | 0 | 0 | 0 | 0 | 0 | 0 | 0 | 0
25 | COc1ccccc1-c1ccc2c(NC(=O)C3CC3)n[nH]c2n1 [SB-711239] | 33 | 12 | 27 | 4 | 0 | 0 | 16 | 9 | 0 | 9
26 | Cl.O=C(Nc1cccc(-c2nn3ncccc3c2-c2ccnc(Nc3cccnc3)n2)c1)c1c(F)cccc1F [GSK312879] | 27 | 3 | 0 | 8 | 0 | 0 | 0 | 13 | 0 | 4
27 | Cn1ccc2ncnc(Oc3ccc(NC(=O)Nc4ccccc4)cc3)c21 | 4 | 5 | 22 | 0 | 0 | 0 | 13 | 3 | 0 | 0
28 | CC(C)(C)c1ccc(C(=O)Nc2cn3cc(Cl)ccc3n2)cc1 | 0 | 0 | 0 | 0 | 3 | 0 | 3 | 11 | 6 | 95.8
29 | Cc1ccc(NC(=O)Nc2cccc(Cl)c2)cc1-c1ccc(C(=O)Nc2ccncc2)cc1 [GSK1398468] | 28 | 13 | 0 | 7 | 0 | 0 | 7 | 27 | 0 | 0
30 | O=C(O)COc1ncnc2cc(-c3ccc4[nH]ncc4c3)sc12 | 7 | 0 | 31 | 0 | 0 | 0 | 26 | 17 | 7 | 34
31 | Cc1csc(-c2nc(Nc3ccncc3)c3ccccc3n2)n1 [GW869640] | 9 | 0 | 14 | 5 | 10 | 2 | 17 | 25 | 0 | 26
32 | O=C(Nc1ccc2c(c1)OCO2)NC1CCN(c2ccnc(Nc3ccc(F)cc3)n2)C1 (stereo not drawn) [GSK1379724] | 16 | 30 | 23 | 35 | 0 | 0 | 15 | 13 | 1 | 9
33 | Cl.NC(=O)c1cccc(Nc2nccc(Nc3ccc(Oc4cccc(Cl)c4)c(Cl)c3)n2)c1 [GW659008] | 0 | 17 | 9 | 25 | 0 | 0 | 5 | 16 | 0 | 0
34 | CN1C(=O)C(Nc2ccc(Cl)c(C(=O)O)c2)=C(c2ccc(Cl)cc2)C1=O [SB-404290] | 0 | 17 | 100 | 22 | 17 | 0 | 0 | 18 | 0 | 0
35 | COc1cc(Nc2nccc(N3CCC(NC(=O)Nc4cc(C)ccc4C)C3)n2)cc(OC)c1OC (stereo not drawn) [GSK1379762] | 14 | 10 | 0 | 17 | 0 | 0 | 0 | 16 | 0 | 21
36 | Cc1cc(NCC(c2ccccc2)c2ccccc2)nc(NCc2ccc(C(F)(F)F)cc2)n1 [GW497681] | 0 | 17 | 3 | 12 | 0 | 0 | 13 | 25 | 0 | 5
